The source of these data is PubChem BioAssay (NCATS).

Results filed as inconclusive are left out. A call without a number means that no potency is given here. Active and inactive are the calls of the source. Calls follow the shape of the dose curve; as a rule, active = well fitted curve in the direction sought with a large enough effect; inconclusive = small, poorly fitted or top-dose-only effect, or another doubt; inactive = no such curve, though single readings can be large; an effect the other way counts as inactive or inconclusive.

System in the first assay: not listed separately
Description: qHTS to identify inhibitors of the type 1 interferon - major histocompatibility complex class I in skeletal muscle: primary screen against the NCATS Mechanism Interrogation Plate v5.0 (MIPE) Libary (AID 1347411). Also: nearly all actives have a fitted effect of over 65% in size. Also: potency is read from the fitted curve at half-maximal effect. The following applies: iHSKM cells + IFN-b, HiBiT-tagged MHC-I luminescence, 24 h; series mostly up to 45.8 µM. An outline of the steps: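 Cells were genome-edited human myoblasts carrying a HiBit tag on endogenous HLA-B. They were treated with IFN-beta (4.0 ng/ml) and titrated compounds (top 46 uM) for 24 hrs before lytic HiBiT detection.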
`CCCCC(C)(C)[C@H](O)C=C[C@H]1[C@H](O)CC(=O)[C@H]1CC=CCCCC(=O)O`: the Potency entry was “inactive”.
The same measure, in the same setting: for `O=C(O)CCNc1cc(N2CCc3ccccc3CC2)nc(-c2ccccn2)n1` the value was “inactive”; for `COc1cc2nccc(Oc3ccc(NC(=O)Nc4cc(C)on4)c(Cl)c3)c2cc1OC`, 13.1 µM (active); for `Cc1cccc(-c2[nH]c(C(C)(C)C)nc2-c2ccc3c(c2)OCO3)n1`, “inactive”.
On the same count and under the same terms, under `CC(=O)Nc1cccc(-n2c(=O)n(C3CC3)c(=O)c3c(Nc4ccc(I)cc4F)n(C)c(=O)c(C)c32)c1` stands “inactive”; under `CCCCc1ccc(NS(=O)(=O)c2ccc(C)c(C(=O)N3CCN(c4cccc(C)c4C)CC3)c2)cc1`, “inactive”; under `NC(=O)c1noc([C@H](CCCC2CCCCC2)CC(=O)NO)n1`, “inactive”.
As for `CO[C@@H]1C(N(C)C(=O)c2ccccc2)C[C@H]2O[C@]1(C)n1c3ccccc3c3c4c(c5c6ccccc6n2c5c31)C(=O)NC4=O` (stereo not given in full), the Potency result was “inactive”.
The same measure, in the same setting: for `C=CC(=O)Nc1cccc(Sc2nc(Nc3ccc(N4CCN(C)CC4)cc3)ncc2Cl)c1` the value was 13.1 µM (active); for `COc1nccc(-c2c(-c3ccc(F)cc3)ncn2C2CCNCC2)n1`, “inactive”; for `CN(C)CCCNC(=O)c1ccc(-c2cc(O)c3ncccc3c2)cc1`, “inactive”.
The same measure, in the same setting: for `CCN(CCO)CCCOc1ccc2c(Nc3cc(CC(=O)Nc4cccc(F)c4)[nH]n3)ncnc2c1` the value was “inactive”; for `CC(C)CNc1ccnc(NCc2csc(-c3ccccc3)n2)n1`, 16.5 µM (active).
The same measure, in the same setting: under `CCc1cccc(CC)c1NC(=O)N1Cc2[nH]nc(NC(=O)c3ccc(N4CCN(C)CC4)cc3)c2C1` stands 10.4 µM (active); under `Cc1ccc(S(=O)(=O)Nc2nc3ccccc3nc2Nc2ccc3nsnc3c2)cc1`, “inactive”.
Consider `CNC(=O)[C@H](Cc1ccccc1)NC(=O)[C@H](CC(C)C)[C@H](CSc1cccs1)C(=O)NO`, for which the Potency result is “inactive”.
Regarding `CN(C)N=Nc1nc[nH]c1C(N)=O`, the Potency result was “inactive”.
The same measure, in the same setting: under `CN(C)CCOc1cc(-c2cn[nH]c2)ccc1NC(=O)C1COc2ccccc2O1` (stereo not given) stands “inactive”; under `COc1cccc(OC)c1-c1cc(C(=O)NC2(C(=O)O)C3CC4CC(C3)CC2C4)nn1-c1ccnc2cc(Cl)ccc12` (stereo not given), “inactive”.
Still for that read-out and setting: for `CCOC(=O)c1c(CSc2ccccc2)n(C)c2cc(Br)c(O)c(CN(C)C)c12` the value was “inactive”; for `CCCC1OC2C[C@@H]3[C@H]4CCC5=CC(=O)C=C[C@]5(C)[C@H]4C(O)C[C@]3(C)[C@]2(C(=O)CO)O1` (stereo not given in full), “inactive”; for `CS(=O)(=O)c1ccc(C2=C(c3ccccc3)C(=O)OC2)cc1`, “inactive”.
The same measure, in the same setting: under `O=C(O)c1ccc(O)c2ncc(N3CCOCC3)cc12` stands “inactive”; under `COc1ccc(CCC(=O)Nc2nc3ccc(Cl)cc3s2)cc1OC`, “inactive”.
As to `COc1ccc(Cn2ccc3ccc(C(=O)NO)cc32)cc1`, the Potency result is “inactive”.
Still for that read-out and setting: under `CN1CCC(COc2cnc(-c3cccc(Cn4nc(-c5cccc(C#N)c5)ccc4=O)c3)nc2)CC1` stands “inactive”; under `CC1(COc2ccc3c(c2)ncn3-c2ccc3cccc(N4CCC(N)CC4)c3n2)COC1`, 5.23 µM (active); under `COc1cc(F)c(C(C)C)cc1-c1ccc(C(F)(F)F)cc1CN1C(=O)O[C@H](c2cc(C(F)(F)F)cc(C(F)(F)F)c2)[C@@H]1C`, “inactive”.
Same read-out and setting: for `O=C1C(c2c(O)[nH]c3ccccc23)=Nc2ccccc21` the value was “inactive”.

In a further assay the target is Protein phosphatase 1D (Homo sapiens) (UniProt O15297). The assay can be described thus: RapidFire Mass Spectrometry qHTS Assay for Modulators of WT P53-Induced Phosphatase 1 (WIP1) (AID 1347424).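 Also: amount of dephosphorylated VEPPL-S-QETFS peptide product formed by WIP1.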 The following applies: WIP1 dephosphorylation of phosphopeptide, RapidFire MS; series mostly up to 63 µM. Summed up: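 WIP1 (10 nM final) was preincubated 1 h at room temperature with compounds in Tris-HCl pH 7.5, 30 mM MgCl2, TCEP, EGTA, BSA; 2 uM VEPPL-pS-QETFS phosphopeptide was added for 5 min, quenched with formic acid, and dephosphorylated product quantified by RapidFire MS.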
Sequence of Protein phosphatase 1D (Homo sapiens) (O15297 whole entry, looked up): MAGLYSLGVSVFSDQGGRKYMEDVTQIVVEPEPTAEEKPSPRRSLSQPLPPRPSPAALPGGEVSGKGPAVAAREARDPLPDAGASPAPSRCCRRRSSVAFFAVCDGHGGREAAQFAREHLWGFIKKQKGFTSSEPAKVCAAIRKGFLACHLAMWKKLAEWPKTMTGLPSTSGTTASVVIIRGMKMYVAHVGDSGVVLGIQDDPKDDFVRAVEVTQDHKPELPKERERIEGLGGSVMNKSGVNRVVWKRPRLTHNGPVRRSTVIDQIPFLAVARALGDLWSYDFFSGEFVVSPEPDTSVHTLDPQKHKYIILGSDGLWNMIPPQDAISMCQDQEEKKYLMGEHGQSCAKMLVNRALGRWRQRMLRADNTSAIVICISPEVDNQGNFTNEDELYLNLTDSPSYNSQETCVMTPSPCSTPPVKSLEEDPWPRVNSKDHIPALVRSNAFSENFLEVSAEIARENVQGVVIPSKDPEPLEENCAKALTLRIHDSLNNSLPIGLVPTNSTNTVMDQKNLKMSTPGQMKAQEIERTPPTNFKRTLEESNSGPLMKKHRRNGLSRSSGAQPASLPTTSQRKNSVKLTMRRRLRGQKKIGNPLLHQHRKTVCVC
A general note: In qHTS, concentration-response curves come from the screen itself.
Turning to `O=C(CCCN1CCN(c2ccc(F)cc2)CC1)NC1c2ccccc2CSc2ccccc21` (stereo not given), the Potency result was “inactive”.
Take `CCCCC[C@H](O)C=C[C@H]1[C@H](O)CC(=O)[C@H]1CC=CCCCC(=O)O`: the Potency entry is “inactive”.
On the same count and under the same terms, for `O[C@@H](COc1cccc2ncccc12)CN1CCN(C2c3ccccc3[C@@H]3[C@H](c4ccccc42)C3(F)F)CC1` (stereo not given in full) the value was “inactive”.

For another assay the target is unchanged. The assay can be described thus: Rhodamine-PBP qHTS Assay for Modulators of WT P53-Induced Phosphatase 1 (WIP1) (AID 1347425). Conditions: recombinant WIP1, Rhodamine-PBP phosphate fluorescence, real-time; series mostly up to 57.5 µM. An outline of the steps: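 The read-out is the change in Rhodamine-PBP fluorescence (f1 - f0, ex 525/em 598 nm) as Pi is released, read each minute for 11 min. Final reaction: 5 nM WIP1, 10 uM phosphopeptide VEPPL-pS-QETFS, 10 uM Rh-PBP, 50 mM Tris-HCl pH 7.5, 30 mM MgCl2. Compound was preincubated with enzyme for 1 hour at room temperature.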
Turning to `O=C(CCCN1CCN(c2ccc(F)cc2)CC1)NC1c2ccccc2CSc2ccccc21` (stereo not given), the outcome was inactive.
Still for that read-out and setting: for `CCCCC[C@H](O)C=C[C@H]1[C@H](O)CC(=O)[C@H]1CC=CCCCC(=O)O` the value was “inactive”.
On the same count and under the same terms, for `O[C@@H](COc1cccc2ncccc12)CN1CCN(C2c3ccccc3[C@@H]3[C@H](c4ccccc42)C3(F)F)CC1` (stereo not given in full) the value was “inactive”.
